Consider eight compounds from PubChem BioAssay (Tox21).

Experiment [1] in a line: qHTS assay to identify small molecule antagonists of the estrogen receptor beta (ER-beta) signaling pathway - cell viability counter screen (AID 1259382).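 Also: HEK293T cells carrying ER-beta-UAS-bla reporter stimulated with estradiol; series mostly up to about 92 µM; nearly all actives have a fitted effect of over 55% in size.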 The gist of the method:
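Cytotoxicity counter screen multiplexed with the beta-lactamase antagonist assay: GripTite HEK293T ER-beta-bla cells were treated 16 hr with test chemicals in the presence of 1nM 17-beta-estradiol, and viability was measured by CellTiter-Glo.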
In general terms: Quantitative high-throughput screening tests each substance at several concentrations.

A short description of experiment [2]: qHTS assay to identify small molecule agonists or antagonists of the thyroid stimulating hormone receptor (TSHR) signaling pathway - wild type cell line counter screen (AID 1259384; calls by dose curve). The method in brief:
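Wild-type HEK293 cells were plated 18 h at 37 C/5% CO2, pin-dosed with compound plus Ro20-1724 medium, held 30 min at room temperature, then given cAMP-d2 and anti-cAMP-cryptate; fluorescence was read after 1 h. Fifteen concentrations, triplicate.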

Experiment [3] concerns the target Thyrotropin receptor (Homo sapiens) (UniProt P16473). Kind of experiment: qHTS assay to identify small molecule antagonists of the thyroid stimulating hormone receptor (TSHR) signaling pathway (AID 1259385; calls by dose curve; also: nearly all actives have a fitted effect of over 20% in size). The gist of the method:
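TSHR-HEK293 cells were plated and held 18 h at 37C/5% CO2, then given compound plus Ro20-1724 and stimulated with TSH at 1.5 ng/mL final. After 30 min at room temperature, cAMP was detected with cAMP-d2/anti-cAMP-cryptate (1 h) by fluorescence.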

Experiment [4] in a line: qHTS assay to identify small molecule agonists of the estrogen receptor alpha (ER-alpha) signaling pathway in the presence of an antagonist - cell viability counter screen (AID 1259386).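 Also: series mostly up to about 92 µM; cells exposed to compounds for 22 h at 37 °C before the viability read; nearly all actives have a fitted effect of over 30% in size.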 The gist of the method: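 Cytotoxicity was measured in parallel with the ERE-luciferase agonist screen, in the same wells. The cells were VM7Luc4E2, which endogenously express ER-alpha, and treatment was with compounds plus 10.0nM ICI-182,780 for 22hr.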

Experiment [5] deals with Progesterone receptor (Homo sapiens) (UniProt P06401). Briefly: qHTS assay to identify small molecule agonists of the progesterone receptor (PR) signaling pathway (AID 1346784; calls by dose curve; also: nearly all actives have a fitted effect of over 30% in size). The gist of the method:
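Agonist qHTS: compounds pinned onto 3,000 PR-UAS-bla HEK 293T cells per well in charcoal-stripped serum medium, 16hr at 37C, then beta-lactamase activity measured by LiveBLAzer FRET fluorescence after 2 hours at room temperature.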

For experiment [6] the target is unchanged. Briefly: qHTS assay to identify small molecule antagonists of the progesterone receptor (PR) signaling pathway (AID 1346795; active = well fitted inhibition curve with a large enough effect in the signal ratio in the repeat runs, not every such curve was filed as active; the % refers to the signal ratio; also: potency is read from the fitted curve at half-maximal effect). The method in brief:
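Antagonist mode with agonist R5020 at 1 nM final and 16 hr incubation at 37C. Reporter was beta-lactamase driven by UAS in HEK293T (PR-UAS-bla), 2% charcoal-stripped serum; signal from LiveBLAzer FRET substrate, 2 hr at room temperature.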

Experiment [7] can be described thus: qHTS assay to identify small molecule antagonists of the progesterone receptor (PR) signaling pathway - cell viability counter screen (AID 1346798). Also: series mostly up to about 92 µM; nearly all actives have a fitted effect of over 50% in size. The gist of the method: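 Cytotoxicity read as CellTiter-Glo luminescence (30 min, room temperature) in the same wells as the beta-lactamase readout. HEK293T PR-UAS-bla cells in charcoal-stripped 2% FBS received compound and R5020, then 16 h at 37C, 5% CO2.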

Experiment [8] can be described thus: qHTS assay to identify small molecule agonists of the progesterone receptor (PR) signaling pathway - cell viability counter screen (AID 1346799; calls by dose curve; also: nearly all actives have a fitted effect of over 45% in size). The gist of the method:
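Cytotoxicity measured by CellTiter-Glo luminescence (30 min, RT) in the same wells as the PR beta-lactamase agonist read. Those HEK293T cells had 16 h compound treatment at 37 C in 2% charcoal-stripped FBS medium.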

Experiment [9] can be described thus: qHTS assay to identify small molecule antagonists of the TGF-beta/Smad signaling pathway - cell viability counter screen (AID 1346824). Also: nearly all actives have a fitted effect of over 50% in size. The gist of the method: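 SBE-bla HEK 293T cells were plated overnight at 37 C, then given compounds in DMSO plus TGF-beta1 (added as 0.25 ng/mL solution) for 5 hr. After the bla read, CellTiter-Glo was added to the same wells and luminescence read after 30 min at room temperature.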

The nature of experiment [10]: qHTS assay to identify small molecule agonists of the TGF-beta/Smad signaling pathway - cell viability counter screen (AID 1346829). Also: top concentration of the series differs between compounds; nearly all actives have a fitted effect of over 45% in size. The gist of the method:
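HEK 293T SBE-bla line, 5 hr compound exposure at 37 C, multiplexed CellTiter-Glo viability read by luminescence.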

A short description of experiment [11]: qHTS assay to identify small molecule agonists of the TGF-beta/Smad signaling pathway (AID 1346859; active = well fitted activation curve with a large enough effect in the signal ratio in the repeat runs, not every such curve was filed as active; the % refers to the signal ratio; also: series mostly up to about 77 µM). The gist of the method: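 Fluorescence (ex 405 nm; em 460 and 530 nm) was read 2 h after LiveBLAzer FRET substrate at RT. The preceding compound treatment of overnight-plated SBE-bla HEK293T cells lasted 5 h at 37 C.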
Experiment [12] has as its target Thyrotropin-releasing hormone receptor (Homo sapiens) (UniProt P34981). Kind of experiment: qHTS assay to identify small molecule agonists of the thyrotropin-releasing hormone receptor (TRHR) signaling pathway (AID 1346891; calls by dose curve; also: series mostly up to about 58 µM). The gist of the method:
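Agonist-mode intracellular calcium readout: kinetic fluorescence over 3 min at 1 s intervals after compound addition to TRHR-HEK293 cells (18 h seeded, 2 h dye-loaded at 37 C). Fifteen concentrations, triplicates.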

Experiment [13] in a line: Human pregnane X receptor (PXR) small molecule agonists, qHTS cell viability counter screen (AID 1346977). Also: nearly all actives have a fitted effect of over 50% in size. The method in brief:
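Same-well viability read: CellTiter-Fluor added after 23 hr compound exposure, fluorescence measured 1 hr later. Cells were PXR-Luc HepG2 seeded at 2,000/well in 5% charcoal-stripped FBS medium, rested 5 hr before dosing at 37 C.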

Experiment [14] can be described thus: Caspase-3/7 induction in HepG2 cells by small molecules, qHTS assay (AID 1346978). Also: nearly all actives have a fitted effect of over 15% in size. The method in brief: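 Wild-type HepG2 cells (2,000/well) were settled 5 h at 37 C, 5% CO2, then exposed to compounds in DMSO for 17 h. Caspase-3/7 activity was read by luminescence 30 min after adding Caspase-Glo 3/7 reagent at room temperature.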
Experiment [15] in a line: Caspase-3/7 induction in CHO-K1 cells by small molecules, qHTS cell viability counter screen (AID 1346979). Also: nearly all actives have a fitted effect of over 35% in size. The gist of the method: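 Cytotoxicity counter screen: CellTiter-Fluor added to compound-treated wild-type CHO-K1 cells at 16 h (37C, 5% CO2), fluorescence measured 1 h later; same wells as caspase-3/7 measurement.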
A short description of experiment [16]: Caspase-3/7 induction in CHO-K1 cells by small molecules, qHTS assay (AID 1346980). Also: nearly all actives have a fitted effect of over 15% in size. The gist of the method:
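Wild-type cells were seeded at 1,500 per well and settled 5 hr at 37 C, 5% CO2, then exposed to DMSO-dissolved compounds for 17 hr. Caspase-Glo 3/7 reagent was added, and luminescence was read after 30min at room temperature.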

The nature of experiment [17]: Caspase-3/7 induction in HepG2 cells by small molecules, qHTS cell viability counter screen (AID 1346981). Also: series mostly up to about 92 µM; nearly all actives have a fitted effect of over 30% in size. The method in brief:
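Cell viability is measured as a cytotoxicity counter screen alongside the Caspase-Glo 3/7 readout in identical wells. Wild-type HepG2 cells are treated with test compounds for 16 hr at 37 C before CellTiter-Fluor addition and a 1-hr incubation.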

Experiment [18] has as its target Thyrotropin-releasing hormone receptor (Homo sapiens) (UniProt P34981). Briefly: qHTS assay to identify small molecule antagonists of the thyrotropin-releasing hormone receptor (TRHR) signaling pathway (AID 1346877; active = well fitted inhibition curve with a large enough effect in the repeat runs, not every such curve was filed as active; also: series mostly up to about 51 µM). The gist of the method: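 Antagonism is measured as suppression of the calcium response to 1 nM TRH in TRHR-HEK293 cells that have been dye-loaded for 2 h at 37 °C after overnight plating. Each compound is tested at 15 concentrations in triplicate.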

The structures appear in SMILES notation. Values without a mark were called inactive. Records with an inconclusive call do not appear. The source made the active and inactive calls. Unless noted, calls follow the shape of the dose curve; as a rule, active = well fitted curve in the direction sought with a large enough effect in the repeat runs; inconclusive = weak or mixed curves; inactive = no such curve, though single readings can be large; an effect the other way counts as inactive or inconclusive.
% is scaled to controls: 0 for no effect and ±100 for the full control effect.

Sequence of Thyrotropin-releasing hormone receptor (Homo sapiens) (P34981 whole entry, looked up): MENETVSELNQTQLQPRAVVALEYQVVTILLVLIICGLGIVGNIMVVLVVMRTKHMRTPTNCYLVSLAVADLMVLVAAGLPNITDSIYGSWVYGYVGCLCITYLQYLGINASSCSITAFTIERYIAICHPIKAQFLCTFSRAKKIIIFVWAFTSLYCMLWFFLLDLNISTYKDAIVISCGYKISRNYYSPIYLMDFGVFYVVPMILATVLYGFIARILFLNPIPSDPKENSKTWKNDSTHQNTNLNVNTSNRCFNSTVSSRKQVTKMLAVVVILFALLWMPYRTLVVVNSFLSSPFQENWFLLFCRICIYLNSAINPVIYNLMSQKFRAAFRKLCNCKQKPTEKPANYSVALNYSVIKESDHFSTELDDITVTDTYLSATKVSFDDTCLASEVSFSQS
Sequence of Thyrotropin receptor (Homo sapiens) (P16473 whole entry, looked up): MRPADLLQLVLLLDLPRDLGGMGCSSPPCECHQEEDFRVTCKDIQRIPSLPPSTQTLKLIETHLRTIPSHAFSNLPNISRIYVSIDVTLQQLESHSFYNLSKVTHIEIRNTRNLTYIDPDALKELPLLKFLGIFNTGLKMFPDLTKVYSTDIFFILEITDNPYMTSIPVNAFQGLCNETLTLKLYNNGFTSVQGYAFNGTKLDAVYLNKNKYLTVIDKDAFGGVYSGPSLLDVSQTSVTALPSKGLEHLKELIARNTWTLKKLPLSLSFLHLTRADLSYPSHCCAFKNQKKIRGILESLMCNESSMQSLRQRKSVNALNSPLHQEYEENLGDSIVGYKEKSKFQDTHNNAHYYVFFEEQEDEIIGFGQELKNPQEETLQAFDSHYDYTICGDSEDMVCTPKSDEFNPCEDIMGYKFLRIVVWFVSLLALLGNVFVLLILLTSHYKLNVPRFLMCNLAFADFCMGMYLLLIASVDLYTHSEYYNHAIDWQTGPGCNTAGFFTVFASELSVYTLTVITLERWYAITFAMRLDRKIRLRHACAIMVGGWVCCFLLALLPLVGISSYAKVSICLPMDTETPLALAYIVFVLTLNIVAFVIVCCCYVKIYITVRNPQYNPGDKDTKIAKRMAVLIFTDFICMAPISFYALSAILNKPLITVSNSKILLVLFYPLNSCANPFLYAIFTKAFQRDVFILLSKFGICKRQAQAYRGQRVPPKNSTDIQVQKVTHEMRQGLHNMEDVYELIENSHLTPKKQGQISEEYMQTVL
Sequence of Progesterone receptor (Homo sapiens) (P06401 whole entry, looked up): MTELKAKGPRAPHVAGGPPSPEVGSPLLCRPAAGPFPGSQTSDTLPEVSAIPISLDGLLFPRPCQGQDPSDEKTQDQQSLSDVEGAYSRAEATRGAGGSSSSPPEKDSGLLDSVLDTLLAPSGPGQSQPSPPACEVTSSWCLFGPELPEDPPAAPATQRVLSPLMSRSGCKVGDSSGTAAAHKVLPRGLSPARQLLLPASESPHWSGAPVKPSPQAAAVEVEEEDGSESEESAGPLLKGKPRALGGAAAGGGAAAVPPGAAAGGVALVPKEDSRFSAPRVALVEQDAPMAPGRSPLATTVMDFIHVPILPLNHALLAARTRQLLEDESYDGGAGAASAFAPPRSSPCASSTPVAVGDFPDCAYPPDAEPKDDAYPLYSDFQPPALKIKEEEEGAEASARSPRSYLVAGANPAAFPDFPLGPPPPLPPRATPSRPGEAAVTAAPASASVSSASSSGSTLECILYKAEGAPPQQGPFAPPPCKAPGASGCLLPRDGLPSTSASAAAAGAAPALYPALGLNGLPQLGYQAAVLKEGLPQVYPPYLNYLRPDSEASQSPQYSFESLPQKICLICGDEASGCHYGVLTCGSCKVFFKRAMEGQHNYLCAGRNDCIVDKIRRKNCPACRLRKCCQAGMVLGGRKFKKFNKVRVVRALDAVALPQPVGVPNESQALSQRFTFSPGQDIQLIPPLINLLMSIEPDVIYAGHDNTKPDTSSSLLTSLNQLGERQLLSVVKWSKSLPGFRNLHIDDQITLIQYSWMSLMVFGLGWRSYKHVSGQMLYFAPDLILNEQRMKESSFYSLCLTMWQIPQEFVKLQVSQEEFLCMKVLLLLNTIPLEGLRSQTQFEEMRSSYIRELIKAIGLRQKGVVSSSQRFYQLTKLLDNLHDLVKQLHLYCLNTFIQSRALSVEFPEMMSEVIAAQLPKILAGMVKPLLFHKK

Regarding `Cc1ccc(C(C)NC(=O)[C@@H](NC(=O)OC(C)C)C(C)C)cc1` (stereo partly specified), the compound was classed as inactive in experiment [1], in [2], in experiment [3], in [4], in experiment [7] and in [8]. In addition, the outcome in experiment [9], in experiment [10], in experiment [11], in experiment [12], in [13] and in experiment [14] was inactive. For the same compound, the compound was called inactive in experiment [16] and in experiment [17]. The Potency result in [5], in experiment [6] and in experiment [15] was “inactive” each time.
Consider `CCCC(=O)OCCC(C)CCC=C(C)C` (stereo unspecified), for which the compound was called inactive in experiment [1], in experiment [2], in experiment [3], in [4], in experiment [7] and in experiment [8]. Also, the result in experiment [9], in [10], in experiment [11], in experiment [13], in [14] and in [16] was inactive. Also, in [17], the compound was classed as inactive. The Potency entry in experiment [5], in experiment [6] and in [15] was “inactive” throughout.
For `CC(C)=CCC[C@@](C)(O)[C@H]1CC=C(C)CC1`, the result in [1], in experiment [2], in experiment [3], in experiment [4], in [8] and in [9] was inactive. The call in experiment [10], in [11], in [13], in experiment [14], in [16] and in experiment [17] was inactive. The Potency entry in experiment [5], in experiment [6] and in experiment [15] was “inactive” each time.
For the compound `OC[C@@H](O)C(O)[C@@H](O)CO` (stereo partly specified), the result in [1], in experiment [2], in experiment [3], in experiment [4], in experiment [8] and in experiment [9] was inactive. The result in experiment [10], in experiment [18], in experiment [12], in experiment [13], in experiment [14] and in experiment [16] was inactive. For the same compound, the result in experiment [17] was inactive. Also, the Potency result in experiment [6] and in [15] was “inactive” throughout.
`O=Cc1ccccc1Cl`: the result in experiment [1], in experiment [4], in experiment [7], in [8], in experiment [9] and in experiment [10] was inactive. Besides, the compound was classed as inactive in experiment [11], in experiment [13], in experiment [14], in [16] and in experiment [17]. Besides, the Potency entry in experiment [5] and in [6] was “inactive” each time.
`c1ccc(B(c2ccccc2)c2ccccc2)cc1`: the compound was called inactive in [1], in experiment [4], in experiment [8], in experiment [9], in experiment [10] and in experiment [11]. Besides, the compound was called inactive in experiment [18], in [13], in experiment [14] and in experiment [16]. Moreover, in [5], the Potency result is “inactive”. The Potency in experiment [6] is 54.4 µM (active).
On to `CCn1cc(C(=O)O)c(=O)c2cnc(N3CCCC3)nc21`, for which the activity change, negative = cytotoxicity was 13.9% [at 8.39 µM] in experiment [1]; -1.71% [at 8.39 µM] in experiment [4]; 1.71% [at 8.39 µM] in experiment [8]; 3.95% [at 6.97 µM] in [10]; -1.63% [at 8.39 µM] in experiment [13]; 1.69% [at 8.39 µM] in experiment [15]. Besides, the activity change, negative = cytotoxicity in [17] was -1.49% [at 8.39 µM]. Further, in experiment [2], the cAMP activity change was -5.06% [at 8.39 µM]. In addition, the figures for the activity change, negative = inhibition in experiment [3] and in [6] were -0.0847% [at 8.39 µM] and 1.66% [at 8.39 µM], respectively. Besides, the activation in experiment [5] is 0.947% [at 8.39 µM]; in experiment [11], -0.108% [at 6.97 µM]; in experiment [12], -0.507% [at 5.23 µM]. Further, the viability change, negative = cytotoxic in [9] was 10.1% [at 6.97 µM]. Moreover, the activity, negative = inhibition in experiment [18] is 1.25% [at 4.65 µM]. Moreover, the caspase activation in experiment [14] is 1.75% [at 8.39 µM]. In experiment [16], the caspase-3/7 activation was 1.6% [at 8.39 µM].
As for `C=CCCCCCCCC`, the compound was called inactive in experiment [1], in experiment [2], in [3], in [4], in experiment [7] and in experiment [8]. The result in [9], in experiment [10], in experiment [11], in experiment [18], in [12] and in experiment [13] was inactive. The outcome in [14], in experiment [16] and in [17] was inactive. Moreover, the Potency entry in experiment [15] was “inactive”.
